Screening data: PubChem, National Center for Advancing Translational Sciences (NCATS)
L3MBTL1 block = blocks human L3MBTL1 | AlphaScreen L3MBTL1–H3K9me1 peptide binding | AID 485360 | Q9Y468 | actives 0.66% (n = 230,000) | Potency, µM (titrated, usually from 57.1 µM), for the others: top-dose activity, negative = inhibition, actives largely listed as inhibitors; note: % is set by controls: 0 for no effect and ±100 for the full control effect; nearly all actives have a fitted effect of over 60% in size
Target sequence (Q9Y468 whole entry, looked up): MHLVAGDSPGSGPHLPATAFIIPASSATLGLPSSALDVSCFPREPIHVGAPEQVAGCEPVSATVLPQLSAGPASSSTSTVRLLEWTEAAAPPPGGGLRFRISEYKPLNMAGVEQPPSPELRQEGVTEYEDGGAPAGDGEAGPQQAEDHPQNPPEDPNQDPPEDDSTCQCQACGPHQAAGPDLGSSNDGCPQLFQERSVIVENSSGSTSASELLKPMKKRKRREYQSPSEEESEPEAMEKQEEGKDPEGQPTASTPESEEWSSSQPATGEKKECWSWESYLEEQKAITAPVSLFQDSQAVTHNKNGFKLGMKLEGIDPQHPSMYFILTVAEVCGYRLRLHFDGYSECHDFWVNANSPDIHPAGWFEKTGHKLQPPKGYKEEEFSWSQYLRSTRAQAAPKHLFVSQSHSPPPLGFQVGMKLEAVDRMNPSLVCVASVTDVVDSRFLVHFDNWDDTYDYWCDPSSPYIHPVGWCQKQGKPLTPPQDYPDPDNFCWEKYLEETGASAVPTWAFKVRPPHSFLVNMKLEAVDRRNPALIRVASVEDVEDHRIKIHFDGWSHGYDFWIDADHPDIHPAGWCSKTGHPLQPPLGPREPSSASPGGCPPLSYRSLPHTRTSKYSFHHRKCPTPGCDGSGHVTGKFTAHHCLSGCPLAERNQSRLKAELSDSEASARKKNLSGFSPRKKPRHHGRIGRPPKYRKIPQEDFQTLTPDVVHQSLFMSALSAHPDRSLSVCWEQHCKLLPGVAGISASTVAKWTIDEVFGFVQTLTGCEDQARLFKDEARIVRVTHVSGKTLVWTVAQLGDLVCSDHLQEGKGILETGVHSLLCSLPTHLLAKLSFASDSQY
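AlphaScreen proximity signal between nickel-chelate acceptor and streptavidin donor beads (final 10 ug/mL) reports binding of 50 nM L3MBTL1 to 75 nM biotin-H3 K9me1 peptide; complex incubated with compounds 30 min at room temperature; cefsulodin titration as control.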
Sfp PPTase inh = blocks B. subtilis Sfp PPTase activity | actives 3.5% (n = 310,000) | Potency, µM, without a hit: largest response in the series, negative = inhibition, usual class: inhibitors | Q9F4F7 | Biochemical Sfp PPTase activity, qHTS;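 note: the enzyme is Sfp with the accession as filed and its product quenches rhodamine fluorescence; 0% = enzyme reaction without inhibitor and -100% = no enzyme wells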
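Reaction rates are the 30-min fluorescence difference (ex 525, em 598 nm) in wells containing 15 nM Sfp, 5 uM rhodamine-CoA and 12.5 uM BHQ-2-YbbR at pH 7.6 with 10 mM MgCl2.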
HP1b chromo inh = HP1-beta chromodomain-methylated histone interaction inhibition; P83916; AlphaScreen HP1-beta / biotin-H3K9me3 peptide binding; Potency, µM (doses to about 114 µM), for inactives: at the top dose activity change, negative = inhibition, most hits filed as inhibitors; actives 0.56% (n = 390,000); AID 540317; note: nearly all actives have a fitted effect of over 70% in size
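HP1-beta protein (50 nM final) preincubated 30 min at room temperature with biotinylated H3(1-18)K9me3 peptide (50 nM) in PBS pH 7.4, 0.01% Tween-20, then compound added for 30 min. AlphaScreen streptavidin donor/nickel chelate acceptor beads (10 ug/mL final), 30 min dark, luminescence read.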
G9a inh = blocks human histone lysine methyltransferase G9a. G9a H3K9 monomethylation, AlphaScreen, 2 h. Potency, µM (doses to about 102 µM), without a hit: at the highest dose activity, negative = inhibition, actives largely listed as inhibitors. actives 8.8% (n = 350,000). AID 504332; note: % is set by controls: 0 for no effect and ±100 for the full control effect; nearly all actives have a fitted effect of over 75% in size
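G9a (20 nM) was preincubated 15 min with compound, then reacted 2 h at room temperature with 500 nM biotin-H3K9 peptide and 20 µM SAM. Monomethyl-H3K9 detected by AlphaScreen using anti-H3K9me1 antibody.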
BAZ2B block = BAZ2B (human) inhibition; AlphaScreen BAZ2B-H3K14Ac peptide displacement; Potency, µM (doses to about 114 µM), for inactives: top-dose activity change, negative = inhibition, most hits filed as inhibitors; actives 4.4% (n = 360,000); AID 504333; note: % is set by controls: 0 for no effect and ±100 for the full control effect; nearly all actives have a fitted effect of over 60% in size
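Multi-concentration screen (max 110 uM) measuring displacement of acetylated histone H3 peptide from BAZ2B by AlphaScreen, using 50 nM protein, 50 nM peptide and 10 ug/mL streptavidin donor plus Ni-chelate acceptor beads.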
JMJD2A Tudor = inhibitors of human JMJD2A Tudor domain | O75164 | AlphaScreen JMJD2A-Tudor / H3K4me3 peptide binding | Potency, µM (doses to about 114 µM), for inactives: top-dose activity change, negative = inhibition, usual class: inhibitors | actives 4.4% (n = 390,000); note: % is set by controls: 0 for no effect and ±100 for the full control effect; nearly all actives have a fitted effect of over 50% in size
Starred values were filed as active, the others as inactive; [ ] = dose if it differs, or a comment. The list is not random: actives were taken first. Their share in the collection is about 12%. Calls come from the whole dose curve; as a rule, active = well fitted curve in the direction sought with a large enough effect; inconclusive = small, poorly fitted or top-dose-only effect, or another doubt; inactive = no such curve, though single readings can be large; an effect the other way counts as inactive or inconclusive. Potency is the fitted concentration of half-maximal effect.

Screening CC1CCc2c(sc(Nc3nc4c(F)cccc4s3)c2C(N)=O)C1 (stereo not drawn) returned L3MBTL1 block 7%, Sfp PPTase inh 25µM*, HP1b chromo inh -6%, G9a inh 10µM*, BAZ2B block -3% and JMJD2A Tudor inconclusive.
`CN1CCc2c1nc1ccccc1c2NC(=O)CN1CCCC1` gave L3MBTL1 block 4%, Sfp PPTase inh -21%, HP1b chromo inh -16%, BAZ2B block inconclusive and JMJD2A Tudor 5.6µM*.
O=C(Nc1ccccc1)c1sccc1Oc1ccc([N+](=O)[O-])cc1F was read as L3MBTL1 block inconclusive, Sfp PPTase inh -12%, HP1b chromo inh -9%, G9a inh 28µM*, BAZ2B block 25µM* and JMJD2A Tudor inconclusive.
For Cc1c(NC(=O)c2ccc(-c3ccc(F)cc3)o2)cccc1-c1nc2ncccc2o1 the results were HP1b chromo inh 36%, G9a inh -24%[59 µM], BAZ2B block -32% and JMJD2A Tudor -20%.
For COc1ccc(NC(=O)CCNS(=O)(=O)c2cccc3nsnc23)cc1Cl the results were HP1b chromo inh -3%, G9a inh -1%[59 µM], BAZ2B block -1% and JMJD2A Tudor -19%.
For C/C(=N/NS(=O)(=O)c1cccc([N+](=O)[O-])c1)c1ccc2c(c1)OCO2 the results were Sfp PPTase inh -7%, HP1b chromo inh 20%, G9a inh 32µM*, BAZ2B block -38% and JMJD2A Tudor -5%.
C#CC(C)OC(=O)c1nnc2c3ccccc3n(COC)c2n1 (stereo not drawn) was read as Sfp PPTase inh 9%.
Screening Cc1ccc(Cl)c(OCCCCN2CCC(C)CC2)c1 returned HP1b chromo inh 33% and JMJD2A Tudor 0%.
For COc1cccc(OC)c1C(=O)Nc1nnc(-c2cccs2)s1 the results were L3MBTL1 block -7%, Sfp PPTase inh -28%, HP1b chromo inh -2%, BAZ2B block -1% and JMJD2A Tudor -14%.
`CCOC(=O)c1c(S(=O)(=O)N2CCC(C(=O)Nc3ccccc3OC)CC2)c(C)n(CC)c1C` gave HP1b chromo inh 32%, G9a inh -5%[59 µM], BAZ2B block -19% and JMJD2A Tudor -20%.
CCN(CC)CCNC(=O)c1ccc(NC(=O)c2ccc(C(=O)c3ccccc3)cc2)cc1 was read as L3MBTL1 block 13%, HP1b chromo inh 7%, G9a inh 7.1µM*, BAZ2B block -17% and JMJD2A Tudor -15%.
For N#Cc1ccc(OCC(=O)Nc2ccncc2)cc1 the results were Sfp PPTase inh -24%, HP1b chromo inh 35%, G9a inh 50µM*, BAZ2B block -11% and JMJD2A Tudor -2%.
`CCn1cnc2c1c(=O)n(CC(=O)NCc1ccccc1)c(=O)n2Cc1ccccc1` gave L3MBTL1 block 0%, Sfp PPTase inh 12%, HP1b chromo inh 31%, G9a inh 2%, BAZ2B block -3% and JMJD2A Tudor -6%.
For CCCNC(=O)OC[C@@H]1O[C@H](CCO/N=C(\C)CCN2CCCc3nc(C)c(C)cc32)C=C[C@@H]1Oc1ccc(OC)cc1 the results were Sfp PPTase inh 4%.
COc1ccccc1N1CCN(S(=O)(=O)c2ccc(-n3cnnn3)c(C)c2)CC1 was read as L3MBTL1 block -2%, Sfp PPTase inh 4%, HP1b chromo inh 26%, G9a inh inconclusive, BAZ2B block 4% and JMJD2A Tudor -17%[57.1 µM].
Screening Cc1cc(N2CCN(C)CC2)nc2ccc(NC(=S)N3CCCCC3)cc12 returned Sfp PPTase inh -21%, HP1b chromo inh 9%, G9a inh 25µM*, BAZ2B block inconclusive and JMJD2A Tudor -32%.
O=C1/C(=C/c2ccc([N+](=O)[O-])cc2)C=C(c2ccccc2)N1c1ccc(O)cc1 was read as Sfp PPTase inh -4%, HP1b chromo inh inconclusive, G9a inh inconclusive, BAZ2B block 10µM* and JMJD2A Tudor inconclusive.
Cc1cccc(CNC(=O)CN2C(=O)CCn3nc(-c4cn(C)c5ccccc45)cc32)c1 was read as HP1b chromo inh -3%[57 µM], G9a inh -9%[59 µM], BAZ2B block -19% and JMJD2A Tudor -30%.
Screening COc1ccc2c(c1)c(=O)oc1cc(OCC(=O)NC3CCCCC3)ccc12 returned L3MBTL1 block inconclusive, Sfp PPTase inh -9%, HP1b chromo inh inconclusive, G9a inh 11µM*, BAZ2B block 79µM* and JMJD2A Tudor 40µM*.
`COC(=O)CSc1nc2ccc(C)cc2[nH]1` gave L3MBTL1 block 4%, Sfp PPTase inh 7%, HP1b chromo inh 34%, G9a inh 28µM*, BAZ2B block 1% and JMJD2A Tudor -23%.
`COc1ccc(CC(=O)NNC(=O)CSc2nc(C)c(C)c(=O)[nH]2)cc1` gave Sfp PPTase inh 89µM*, HP1b chromo inh -1%, G9a inh -27%, BAZ2B block 3% and JMJD2A Tudor -5%.
`CCOc1cc(CNc2ccc3c(c2)OCCO3)cc(Br)c1OCC` gave L3MBTL1 block inconclusive, Sfp PPTase inh 1%, HP1b chromo inh -76%, BAZ2B block 25µM* and JMJD2A Tudor 45µM*.
CC(=O)O[C@@H]1CC[C@@]2(C)[C@H](C1)[C@H](OC(C)=O)C[C@@H]1[C@@H]2C[C@H]2[C@@H]3CN4C[C@H](C)CC[C@H]4[C@H](C)[C@H]3CC[C@@]12O was read as Sfp PPTase inh 0%.
CCCn1c(O)c(N=Nc2ccc3ccccc3n2)c2ccccc21 was read as L3MBTL1 block -10%, Sfp PPTase inh -3%, HP1b chromo inh 40%, G9a inh 32%[59 µM], BAZ2B block 6% and JMJD2A Tudor -5%.
For CCCCC(=O)NCc1ccc2c(c1)cc(C)n2C the results were L3MBTL1 block -10%, Sfp PPTase inh -10%, HP1b chromo inh 8%, G9a inh 8%[59 µM], BAZ2B block -6% and JMJD2A Tudor -23%.
COc1ccc(C(=O)Nc2nncs2)cc1S(=O)(=O)N1CC(c2ccccc2)CC1=O (stereo not drawn) was read as L3MBTL1 block -1%, Sfp PPTase inh -14%, HP1b chromo inh 55%, G9a inh 50µM*, BAZ2B block 4% and JMJD2A Tudor -13%.
`c1ccc(C(c2nnnn2C2CCCC2)N2CCCCCC2)nc1` (stereo not drawn) gave L3MBTL1 block -13%, Sfp PPTase inh 79µM*, HP1b chromo inh 7%, G9a inh 28µM*, BAZ2B block 50µM* and JMJD2A Tudor 50µM*.
